{"source": "ChEMBL document CHEMBL4513216", "about": "“Probing the Open Global Health Chemical Diversity Library for Multistage-Active Starting Points for Next-Generation Antimalarials” (ACS Infect Dis, 2020)", "note": "Screen size: about 68,000 compounds; about 2,700 (4%) showed an effect of 50% or more. Many of the other results were omitted from the sample, so strong results are more common in it than they were."}
{"system": "Plasmodium berghei", "experiment": "Screen against P. berghei liver stage (PbLuc), transformed with Luciferase, at 2uM", "type": "functional, HepG2", "settings": "tested at 2 uM", "units": {"INHIBITION": "%"}}
{"smiles": "CC(C)c1nc(CN(C)C2CCCN(c3cccnn3)C2)no1", "note": "(stereo not drawn)", "INHIBITION": -68.26}
{"smiles": "O=C1CN(C(=O)C2CCCCC2)CC(O)CN1Cc1ccc(Cl)cc1", "note": "(stereo not drawn)", "INHIBITION": 43.15}
{"smiles": "c1ccc(-c2nc(CN3CCOC(Cn4cncn4)C3)cs2)cc1", "note": "(stereo not drawn)", "INHIBITION": 31.57}
{"smiles": "Cc1cc(CN2CCCC2c2noc(C)n2)no1", "note": "(stereo not drawn)", "INHIBITION": -52.52}
{"smiles": "CC(C)(C)c1nc(CC(=O)Nc2cnccc2O)cs1", "INHIBITION": -5.75}
{"smiles": "Cc1ccc(CN2CC[C@@H](NC(=O)c3cccnc3)[C@H](O)C2)s1", "INHIBITION": -38.78}
{"smiles": "CCc1cnc(CN(C(C)=O)C2CCN(CCc3ccccn3)C2)o1", "note": "(stereo not drawn)", "INHIBITION": 35.65}
{"smiles": "Cc1cc2nc(SCC(=O)N3CCOCC3)n(CCC(C)C)c(=O)c2[nH]1", "INHIBITION": 44.15}
{"smiles": "CN(Cc1ccc(Cl)cc1)S(=O)(=O)N(C)Cc1cnn(C)c1", "INHIBITION": -2.86}
{"smiles": "COC1CN(C(=O)OCC(C)C)CCC(=O)N(C)c2ccccc21", "note": "(stereo not drawn)", "INHIBITION": -16.76}
{"smiles": "Cc1cc(C)c2[nH]c(C(=O)NCCN3CCNC3=O)c(C)c2c1", "INHIBITION": 8.76}
{"smiles": "O=C(Cc1ccc2c(c1)OCCO2)NC1CC1", "INHIBITION": 23.31}
{"smiles": "Cc1cc(C)cc(N(C)S(=O)(=O)c2cc(C(=O)O)cs2)c1", "INHIBITION": -8.84}
{"smiles": "CCc1cnc(CN(C(C)=O)C2CCN(CCc3ccncc3)C2)o1", "note": "(stereo not drawn)", "INHIBITION": 17.31}
{"smiles": "Cc1ccnc(NC(=O)C2CCCO2)c1", "note": "(stereo not drawn)", "INHIBITION": 23.39}
{"smiles": "CCOc1cccc(CNC(=O)c2cnn(CC)c2C(F)(F)F)c1", "INHIBITION": 40.97}
{"smiles": "Cc1nc2ccc(C(=O)N3CCN(CCO)[C@@H]4CS(=O)(=O)C[C@@H]43)cc2o1", "INHIBITION": -85.34}
{"smiles": "C[C@H](O)CNc1cc(-c2ccncc2)ncn1", "INHIBITION": -29.38}
{"smiles": "O=C([C@H]1CCCO1)N1CCC2(CC1)C(=O)N(CC1CC1)c1ccccc12", "INHIBITION": 58.95}
{"smiles": "Cc1cc(NC(=O)CN2CCCC2c2c(C)nn(C)c2C)on1", "note": "(stereo not drawn)", "INHIBITION": 26.76}
{"smiles": "c1cnc(N2C[C@H]3CCN(Cc4ccncc4)C[C@H]3C2)nc1", "INHIBITION": -20.87}
{"smiles": "CNc1cc(C)nc(NC2CCCN(C3Cc4ccccc4C3)C2)n1", "note": "(stereo not drawn)", "INHIBITION": 8.26}
{"smiles": "CNc1ncc(CN(C)C(=O)c2cccc(CC3CCNCC3)c2)cn1", "INHIBITION": 52.98}
{"smiles": "O=C(CCCN1CCOC1=O)Nc1cnn(-c2ccccc2Cl)c1", "INHIBITION": -16.28}
{"smiles": "Cc1noc([C@@H]2C[C@H]3OCC[C@H]3N(Cc3ccoc3)C2)n1", "INHIBITION": 51.26}
{"smiles": "CCc1c(C)nn(CC(=O)NC(C)c2n[nH]c(C)n2)c1C", "note": "(stereo not drawn)", "INHIBITION": 40.15}
{"smiles": "Cc1ccc(CNC(=O)CCNS(C)(=O)=O)cc1", "INHIBITION": 13.36}
{"smiles": "CCn1nc(C)c2nc(C(C)C)nc(N3CCC(O)CC3)c21", "INHIBITION": 5.86}
{"smiles": "c1ccc(OC2C[C@@H]3CN(Cc4cnccn4)C[C@@H]3C2)cc1", "note": "(stereo partly drawn)", "INHIBITION": 50.32}
{"smiles": "CCc1c(C)nc2cc(-c3nccn3C)nn2c1N1CCCC(CO)C1", "note": "(stereo not drawn)", "INHIBITION": -40.66}
{"smiles": "Cn1cc(C2CC3(CCN(C(=O)c4cccs4)CC3)NC2=O)cn1", "note": "(stereo not drawn)", "INHIBITION": -16.25}
{"smiles": "NC(=O)CCn1cc(CNCCCc2ccncc2)c2ccccc21", "INHIBITION": 3.49}
{"smiles": "Cc1ccccc1C(=O)N1C[C@@H]2C(CN(C)CCc3ccccn3)[C@@H]2C1", "note": "(stereo partly drawn)", "INHIBITION": 56.21}
{"smiles": "Cc1cc(C(=O)N2CC[C@@H](O)[C@@H]2Cc2ccccc2)no1", "INHIBITION": 19.42}
{"smiles": "CC(C)CN1CCCC1c1cc[nH]n1", "note": "(stereo not drawn)", "INHIBITION": 17.29}
{"smiles": "Cc1nn(C)c(C)c1C1CCCN1Cc1nc(C)c2ccccc2n1", "note": "(stereo not drawn)", "INHIBITION": 5.1}
{"smiles": "O=C(NCC1(c2cccs2)CCCCC1)N1CCOC(CO)C1", "note": "(stereo not drawn)", "INHIBITION": -46.5}
{"smiles": "CC1=CCN(S(=O)(=O)c2cccc(C(=O)N3CCCN(C)CC3)c2)CC1", "INHIBITION": 23.17}
{"smiles": "Cc1nc(N2CCCC2)nc2c1CN(C(=O)NC(C)C)CC2", "INHIBITION": 60.05}
{"smiles": "c1ccc(CN2Cc3[nH]nc(COc4cccnc4)c3C2)nc1", "INHIBITION": 18.6}
{"smiles": "CC(C)C(=O)NCCNC(=O)C12CCC(=O)N1c1cc(Cl)ccc1S2", "note": "(stereo not drawn)", "INHIBITION": 79.21}
{"smiles": "CN(Cc1ccccn1)C(=O)[C@]12COC[C@H]1CN(Cc1cnn(C)c1)C2", "INHIBITION": 0.3}
{"smiles": "c1cnc(N2CCC3(CC2)CN(CC2CC2)c2ccccc23)nc1", "INHIBITION": -59.24}
{"smiles": "Cc1ccsc1C(=O)NC(C)c1ccc2c(c1)CCC(=O)N2", "note": "(stereo not drawn)", "INHIBITION": 0.48}
{"smiles": "O=C(c1cc(F)cc(F)c1)N1C[C@H]2CNC[C@H]2C1", "INHIBITION": 51.81}
{"smiles": "CNC(=O)C(C)(C)N1CCC[C@H]1C(=O)NC1CC1", "INHIBITION": 24.91}
{"smiles": "c1cnn(Cc2ccc(CN3CCC4(CCCNC4)C3)cc2)c1", "note": "(stereo not drawn)", "INHIBITION": 0.49}
{"smiles": "COC[C@@H]1CCC[C@]12CN(CCc1ccccc1)CCO2", "INHIBITION": -20.67}
{"smiles": "Cc1ncsc1CCN(C)C(=O)CN1CCCCCC1=O", "INHIBITION": 24.36}
{"smiles": "Cn1c(CCNc2nccnc2C#N)nc2ccc(F)cc21", "INHIBITION": 8.03}
{"smiles": "NC(=O)CC1CCCN(c2cncc(OCc3ccccc3)n2)C1", "note": "(stereo not drawn)", "INHIBITION": 31.78}
{"smiles": "Cn1nccc1CN1CCOC(c2cccc(Nc3ccccn3)n2)C1", "note": "(stereo not drawn)", "INHIBITION": -88.78}
{"smiles": "CCc1nccn1C1CCCN(C(=O)c2ccc3c(c2)nnn3C)C1", "note": "(stereo not drawn)", "INHIBITION": 58.05}
